# PubChem BioAssay (NCATS)
# Inconclusive results are not listed. Entries that show only a call come without a potency. Active and inactive are the calls of the source. Unless noted, the call rests on the fitted dose curve; in most records, active means well fitted curve in the direction sought with a large enough effect; inconclusive means small, poorly fitted or top-dose-only effect, or another doubt; inactive means no such curve, though single readings can be large; an effect the other way counts as inactive or inconclusive.
# What was measured:
# [1] = qHTS to identify inhibitors of the type 1 interferon - major histocompatibility complex class I in skeletal muscle: primary screen against the NCATS LOPAC collection (AID 1347405);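 further: lytic HiBiT luminescence reporting HLA-B protein level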; further: potency means the concentration at half of the fitted maximal effect
# Outline: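 Cells: C25cl48 human myoblasts, HiBiT-tagged HLA-B*08:01, stimulated with IFN-beta 4.0 ng/ml. Compounds are titrated 1:4.3 over 7 points from 46 uM final and incubated 24 hrs; endogenous MHC class I is quantified by HiBiT lytic luminescence.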
# [2] = Validation qHTS assay for inhibitors of Activation Induced Cytidine Deaminase (AID): UDG Counterscreen signal (AID 1347427)
# Outline: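 Counterscreen read of UDG activity (2 U/mL, 4/3x) in the FRET deamination format with AID (1 uM, 4/3x), DJC20/DJC23 substrates (250 nM, 4x), 4 h at room temperature. NaOH stop, fluorescence at 560 ex/665 em.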
# [3] = molecular target: Single-stranded DNA cytosine deaminase (Homo sapiens) (UniProt Q9GZX7); experiment: Validation qHTS assay for inhibitors of Activation Induced Cytidine Deaminase (AID): AID signal (AID 1347429)
# Chain of Single-stranded DNA cytosine deaminase (Homo sapiens) (Q9GZX7 whole entry, looked up): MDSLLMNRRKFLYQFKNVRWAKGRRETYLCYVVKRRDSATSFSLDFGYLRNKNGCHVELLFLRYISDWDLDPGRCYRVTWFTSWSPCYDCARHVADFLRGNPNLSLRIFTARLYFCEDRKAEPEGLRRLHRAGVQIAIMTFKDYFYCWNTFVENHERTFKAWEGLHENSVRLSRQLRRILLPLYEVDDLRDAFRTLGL
# Outline: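 In this coupled qHTS, AID deaminates a FRET-labelled ssDNA substrate in the presence of UDG over 4 hr at room temperature. Compounds span up to 114 uM final.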
# [4] = qHTS for inhibitors of adenylyl cyclases using a fission yeast platform: a pilot screen against the NCATS LOPAC library (AID 1347410)
# Outline: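 S. pombe CHP2027 (AC9-GNAS-PDE4D2) carrying a PKA-repressed fbp1-GFP reporter was exposed to LOPAC compounds (final up to 57 µM) for 18 h at 30C in the dark, in EMM with histidine, lysine and uracil; GFP gain-of-signal read by laser scanning cytometry.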
# [5] = Primary qHTS for inhibitors of SARS-S pseudo-typed particle cell entry (AID 1479145; calls by dose curve; further: nearly all actives have a fitted effect of over 45% in size); details: outcome: dose series up to 57.1 µM unless noted
# [6] = Primary qHTS for Huh7 cytotoxicity: counterscreen for inhibitors of MERS-S pseudotyped particle cell entry (AID 1479147; calls by dose curve); details: outcome: dose series up to 57.1 µM unless noted
# [7] = Primary qHTS for inhibitors of MERS-S pseudo-typed particle cell entry (AID 1479149; calls by dose curve; further: nearly all actives have a fitted effect of over 60% in size); details: outcome: dose series up to 57.1 µM unless noted
# [8] = Primary qHTS for Vero E6 cytotoxicity: counterscreen for inhibitors of SARS-S pseudo-typed particle cell entry (AID 1479150; calls by dose curve)
# [9] = qHTS to identify inhibitors of the type 1 interferon - major histocompatibility complex class I in skeletal muscle: primary screen against the NCATS Pharmaceutical Collection (AID 1347407);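 further: luminescence of HiBiT knocked into endogenous HLA-B as interferon-induced MHC class I level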
# Outline: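 Immortalized human myoblasts (C25cl48) with HiBiT knocked into endogenous HLA-B*08:01 were stimulated with 4 ng/ml IFN-beta and treated with compounds (8-point, 1:5, top 46 uM final) for 24 h at 37 C; HiBiT lytic luminescence read.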
# [10] = molecular target: Protein phosphatase 1D (Homo sapiens) (UniProt O15297); experiment: RapidFire Mass Spectrometry qHTS Assay for Modulators of WT P53-Induced Phosphatase 1 (WIP1) (AID 1347424);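 further: amount of dephosphorylated VEPPL-S-QETFS peptide product formed by WIP1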; further: potency means the concentration at half of the fitted maximal effect
# Chain of Protein phosphatase 1D (Homo sapiens) (O15297 whole entry, looked up): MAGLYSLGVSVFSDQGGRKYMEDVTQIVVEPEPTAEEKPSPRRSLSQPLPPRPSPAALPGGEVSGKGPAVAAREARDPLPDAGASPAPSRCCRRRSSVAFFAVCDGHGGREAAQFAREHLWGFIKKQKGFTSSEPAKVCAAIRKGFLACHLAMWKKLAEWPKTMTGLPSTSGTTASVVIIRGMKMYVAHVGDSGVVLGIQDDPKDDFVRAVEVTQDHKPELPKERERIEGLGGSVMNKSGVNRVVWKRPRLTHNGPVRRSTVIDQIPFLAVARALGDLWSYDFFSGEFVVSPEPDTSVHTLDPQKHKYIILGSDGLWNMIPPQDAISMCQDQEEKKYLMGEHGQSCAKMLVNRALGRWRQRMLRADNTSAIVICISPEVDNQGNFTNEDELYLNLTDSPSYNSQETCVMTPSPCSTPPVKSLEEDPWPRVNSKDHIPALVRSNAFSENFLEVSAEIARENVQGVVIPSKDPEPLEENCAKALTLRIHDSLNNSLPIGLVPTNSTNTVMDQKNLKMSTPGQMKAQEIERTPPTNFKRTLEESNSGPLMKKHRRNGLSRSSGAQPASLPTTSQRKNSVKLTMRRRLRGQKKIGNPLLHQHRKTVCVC
# Outline: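 WIP1 (10 nM final) was preincubated 1 h at room temperature with compounds in Tris-HCl pH 7.5, 30 mM MgCl2, TCEP, EGTA, BSA; 2 uM VEPPL-pS-QETFS phosphopeptide was added for 5 min, quenched with formic acid, and dephosphorylated product quantified by RapidFire MS.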
# [11] = molecular target: Protein phosphatase 1D (Homo sapiens) (UniProt O15297); experiment: Rhodamine-PBP qHTS Assay for Modulators of WT P53-Induced Phosphatase 1 (WIP1) (AID 1347425)
# Outline: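 WIP1 (5 nM final) was preincubated with compound for 1 hour at room temperature. It then dephosphorylated 10 uM VEPPL-pS-QETFS peptide in Tris-HCl pH 7.5 with 30 mM MgCl2. Released Pi was detected by 10 uM Rh-PBP fluorescence (ex 525/em 598 nm) read at 1-min intervals for 11 min, as delta f1 - f0.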
# [12] = qHTS to identify inhibitors of the type 1 interferon - major histocompatibility complex class I in skeletal muscle: primary screen against the NCATS Mechanism Interrogation Plate v5.0 (MIPE) Libary (AID 1347411); further: nearly all actives have a fitted effect of over 65% in size
# Outline: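 Cells were genome-edited human myoblasts carrying a HiBit tag on endogenous HLA-B. They were treated with IFN-beta (4.0 ng/ml) and titrated compounds (top 46 uM) for 24 hrs before lytic HiBiT detection.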
compound,measurement,setting,value
CCS(=O)(=O)Nc1cccc(C(=C2CCCCC2)c2cnc[nH]2)c1,Potency,[1],inactive
same,Potency,[2],inactive
same,Potency,[3],inactive
NCCCP(=O)(O)O,Potency,[1],inactive
same,Potency,[2],inactive
same,Potency,[3],inactive
NCCc1c[nH]c2ccc(C(N)=O)cc12,Potency,[1],inactive
same,Potency,[2],inactive
same,Potency,[3],inactive
C[C@@H]1O[C@@H](O[C@H]2C[C@@H](O)[C@]3(CO)[C@@H]4C(CC[C@]3(O)C2)[C@@]2(O)CC[C@H]([C@@H]3COC(=O)C3)[C@@]2(C)C[C@H]4O)[C@H](O)[C@H](O)[C@H]1O (some centres not stated),Potency,[1],1.12 µM (active)
same,Potency,[2],inactive
same,Potency,[3],inactive
CC(N)Cc1c[nH]c2ccc(O)cc12 (configuration not stated),Potency,[1],inactive
same,Potency,[2],inactive
same,Potency,[3],inactive
CCCN1CCc2cccc3c2[C@H]1Cc1ccc(O)c(O)c1-3,Potency,[1],inactive
same,Potency,[2],inactive
same,Potency,[3],inactive
NC(=O)COc1c(F)cc(SCCNS(=O)(=O)c2ccccc2)cc1F,Potency,[1],inactive
same,Potency,[2],inactive
same,Potency,[3],inactive
Nc1ccc(CCN2CCN(c3cccc(C(F)(F)F)c3)CC2)cc1,Potency,[1],inactive
same,Potency,[2],inactive
same,Potency,[3],inactive
O=[N+]([O-])c1ccc2nc(N3CCNCC3)ccc2c1,outcome,[4],inactive
same,Potency,[2],inactive
same,Potency,[3],inactive
c1ccc2c(N3CCNCC3)cccc2c1,Potency,[1],inactive
same,Potency,[2],inactive
same,Potency,[3],inactive
CN1CCC(c2c[nH]c3ccc(O)cc23)CC1,Potency,[1],inactive
same,Potency,[2],inactive
same,Potency,[3],inactive
C[N+](C)(C)CC#CCN1CCCC1=O,Potency,[1],inactive
same,Potency,[2],inactive
same,Potency,[3],inactive
COc1ccc(CNC(=O)/C=C/c2ccc3[nH]cc(CCN(C)C)c3c2)cc1,Potency,[1],inactive
same,Potency,[2],inactive
same,Potency,[3],inactive
COc1ccc(OC)c(C(O)C(C)N)c1 (configuration not stated),Potency,[1],inactive
same,Potency,[2],inactive
same,Potency,[3],inactive
same,outcome,[5],inactive
same,outcome,[6],inactive
same,outcome,[7],inactive
same,Potency,[8],inactive
CN1CCC[C@@H]1Cc1c[nH]c2ccc(Nc3ncccc3[N+](=O)[O-])cc12,outcome,[4],inactive
N=C(N)c1ccc(CS(=O)(=O)F)cc1,Potency,[1],inactive
same,Potency,[2],inactive
same,Potency,[3],inactive
CCCSP(=O)(OCC)SCCC,outcome,[9],inactive
same,Potency,[10],inactive
same,outcome,[11],inactive
CC(=O)OCC1=C(C(=O)O)N2C(=O)[C@@H](NC(=O)CCC[C@@H](N)C(=O)O)[C@H]2SC1,Potency,[1],inactive
same,Potency,[2],inactive
same,Potency,[3],inactive
C[C@]12Cc3cn4c(nc3C=C1CCC1C2CC[C@@]2(C)[C@H]1CC[C@@]2(O)C#N)nc1ccccc14 (some centres not stated),outcome,[4],inactive
same,Potency,[2],inactive
same,Potency,[3],inactive
C[C@H](Cc1ccc2c(c1)OC(C(=O)O)(C(=O)O)O2)NC[C@H](O)c1cccc(Cl)c1,Potency,[1],inactive
same,Potency,[2],inactive
same,Potency,[3],inactive
CC1=C2C[C@H]3[C@@H](CC=C4C[C@@H](O)CC[C@@]43C)[C@@H]2CC[C@]12O[C@@H]1C[C@H](C)CN[C@H]1[C@H]2C,outcome,[12],inactive
Cc1o[nH]c(=O)c1CC(N)C(=O)O (configuration not stated),Potency,[1],inactive
same,Potency,[2],inactive
same,Potency,[3],inactive
Oc1ccc2c3c1O[C@H]1c4oc5ccccc5c4C[C@@]4(O)C(C2)N(CC2CC2)CCC314 (some centres not stated),Potency,[1],inactive
same,Potency,[2],inactive
same,Potency,[3],inactive
CCCCCCCCCCCCCC(=O)O[C@@H]1[C@@H](C)[C@@]2(O)[C@@H](C=C(CO)C[C@@]3(O)C(=O)C(C)=C[C@@H]23)C2C(C)(C)[C@@]21OC(C)=O (some centres not stated),outcome,[4],inactive
same,Potency,[2],inactive
same,Potency,[3],inactive
C[C@]12CC[C@H]3[C@@H](CC[C@@]45O[C@@H]4C(O)=C(C#N)C[C@]35C)[C@@H]1CC[C@@H]2O,outcome,[12],inactive
CCOc1ccccc1-n1c(C(C)N2CCN(C(=O)COc3ccc(Cl)cc3)CC2)nc2ccccc2c1=O (configuration not stated),outcome,[12],inactive
OC1CCCCC1N1CCC(c2ccccc2)CC1 (configuration not stated),Potency,[1],inactive
same,Potency,[2],inactive
same,Potency,[3],inactive
CCCn1c(=O)c2[nH]c(C3CCCC3)nc2n(CCCOC(=O)c2ccc(S(=O)(=O)F)cc2)c1=O,Potency,[1],inactive
same,Potency,[2],inactive
same,Potency,[3],inactive
O=[N+]([O-])c1cc(O)c(O)c([N+](=O)[O-])c1,outcome,[4],inactive
same,Potency,[2],inactive
same,Potency,[3],inactive
COc1cc(C)[nH]c(=O)c1CNC(=O)c1c(C)n([C@H](C)C2CCOCC2)c2ccccc12,outcome,[12],inactive
COc1ccc2c(c1O)-c1cccc3c1[C@@H](C2)N(C)CC3,Potency,[1],inactive
same,Potency,[2],inactive
same,Potency,[3],inactive
NNC(=O)c1ccc(O)cc1,Potency,[1],inactive
same,Potency,[2],inactive
same,Potency,[3],inactive
CCCN1CCC[C@@H](c2cccc(O)c2)C1,Potency,[1],inactive
same,Potency,[2],inactive
same,Potency,[3],inactive
CC(Cc1ccc(OCC(=O)O)cc1)NCC(O)c1cccc(Cl)c1 (configuration not stated),Potency,[1],inactive
same,Potency,[2],inactive
same,Potency,[3],inactive
C[CH2][Hg][S]c1ccccc1C(=O)O,outcome,[9],inactive
same,Potency,[10],35.5 µM (active)
c1ccc2c(c1)[I+]c1ccccc1-2,Potency,[1],8.91 µM (active)
same,Potency,[3],inactive
CN1C2CCC1CC(OC(c1ccccc1)c1ccccc1N)C2 (configuration not stated),Potency,[1],inactive
same,Potency,[2],inactive
same,Potency,[3],inactive
C[N+](C)(C)CCOC(=O)CBr,Potency,[1],inactive
same,Potency,[2],inactive
same,Potency,[3],inactive
O=[N+]([O-])C(Br)(CO)CO,outcome,[5],inactive
same,outcome,[6],inactive
same,outcome,[7],inactive
same,Potency,[8],inactive
C=CCN1CC[C@]23c4c5ccc(O)c4O[C@H]2/C(=N/NC(=O)c2ccccc2)CC[C@@]3(O)[C@H]1C5,Potency,[2],inactive
same,Potency,[3],inactive
